We go through 32 sequences from article PMC11006913.

Holding throughout (assay): PBM; 200 nM protein, PBS
What all share (conditions): dsDNA, one strand shown

For experiment [1], the target named is PROP1 (Homo sapiens, UniProt O75360 56-141).
The target in experiment [2] is PROP1 (Homo sapiens, UniProt O75360 56-141, R99H).
For experiment [3], the target named is PROP1 (Homo sapiens, UniProt O75360 56-141, F88S).
For experiment [4], the target named is HESX1 (Homo sapiens, UniProt Q9UBX0 95-180, R109Q).
For experiment [5], the target named is VAX1 (Homo sapiens, UniProt Q5SQQ9 86-172).
Experiment [6] concerns the target VAX1 (Homo sapiens, UniProt Q5SQQ9 86-172, T142I).
In experiment [7] the target is VAX1 (Homo sapiens, UniProt Q5SQQ9 86-172, K157R).
Chain of VAX1 (Homo sapiens, UniProt Q5SQQ9 86-172, K157R) (Q5SQQ9 86-172 K157R): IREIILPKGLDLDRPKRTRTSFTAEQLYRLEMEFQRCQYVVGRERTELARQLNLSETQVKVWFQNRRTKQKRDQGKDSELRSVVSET

Chain of PROP1 (Homo sapiens, UniProt O75360 56-141, R99H) (O75360 56-141 R99H): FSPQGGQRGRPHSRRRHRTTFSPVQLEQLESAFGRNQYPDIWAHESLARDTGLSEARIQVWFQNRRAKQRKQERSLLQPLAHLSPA
Chain of VAX1 (Homo sapiens, UniProt Q5SQQ9 86-172, T142I) (Q5SQQ9 86-172 T142I): as the sequence (Q5SQQ9 86-172 K157R) above, with T57I, R72K counted along it
Chain of PROP1 (Homo sapiens, UniProt O75360 56-141) (O75360 56-141): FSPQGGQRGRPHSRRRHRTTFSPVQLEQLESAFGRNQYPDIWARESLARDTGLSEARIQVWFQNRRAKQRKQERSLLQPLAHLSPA
Chain of PROP1 (Homo sapiens, UniProt O75360 56-141, F88S) (O75360 56-141 F88S): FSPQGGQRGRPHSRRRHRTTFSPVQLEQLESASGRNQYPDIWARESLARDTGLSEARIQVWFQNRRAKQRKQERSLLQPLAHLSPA
Chain of VAX1 (Homo sapiens, UniProt Q5SQQ9 86-172) (Q5SQQ9 86-172): as the sequence (Q5SQQ9 86-172 K157R) above, with R72K counted along it
Chain of HESX1 (Q9UBX0 95-180 R109Q): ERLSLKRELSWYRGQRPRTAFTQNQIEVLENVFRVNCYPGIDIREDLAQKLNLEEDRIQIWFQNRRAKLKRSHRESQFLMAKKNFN

With AGTAAATA, the binding signal in experiment [1] is 8.94 upbm affinity estimate (log intensity, higher = more binding, comparable within an allelic series); in experiment [2], 8.48 upbm affinity estimate (log intensity, higher = more binding, comparable within an allelic series); in experiment [3], 7.6 upbm affinity estimate (log intensity, higher = more binding, comparable within an allelic series).

In the case of GACATTAC, the binding signal was 8.23 upbm affinity estimate (log intensity, higher = more binding, comparable within an allelic series) in experiment [1]; 7.84 upbm affinity estimate (log intensity, higher = more binding, comparable within an allelic series) in experiment [2]; 7.27 upbm affinity estimate (log intensity, higher = more binding, comparable within an allelic series) in experiment [3].

As for CCGATGGC, the binding signal in experiment [1] is 6.65 upbm affinity estimate (log intensity, higher = more binding, comparable within an allelic series); in experiment [2], 6.61 upbm affinity estimate (log intensity, higher = more binding, comparable within an allelic series); in experiment [3], 6.61 upbm affinity estimate (log intensity, higher = more binding, comparable within an allelic series).

On to CCTGTTAC, for which the binding signal in experiment [1] is 7.8 upbm affinity estimate (log intensity, higher = more binding, comparable within an allelic series); in experiment [3], 7.11 upbm affinity estimate (log intensity, higher = more binding, comparable within an allelic series).

As for ATGCCAGC, the binding signal in experiment [1] was 6.71 upbm affinity estimate (log intensity, higher = more binding, comparable within an allelic series); in experiment [2], 6.77 upbm affinity estimate (log intensity, higher = more binding, comparable within an allelic series); in experiment [3], 6.73 upbm affinity estimate (log intensity, higher = more binding, comparable within an allelic series).

With AATCAATT, in experiment [4], the binding signal was 8.86 upbm affinity estimate (log intensity, higher = more binding, comparable within an allelic series).

For GGATGCAC, the binding signal in experiment [1] is 6.71 upbm affinity estimate (log intensity, higher = more binding, comparable within an allelic series); in experiment [2], 6.74 upbm affinity estimate (log intensity, higher = more binding, comparable within an allelic series); in experiment [3], 6.83 upbm affinity estimate (log intensity, higher = more binding, comparable within an allelic series).

For the sequence AATGGGGC, the binding signal in experiment [1] is 8.17 upbm affinity estimate (log intensity, higher = more binding, comparable within an allelic series); in experiment [3] it was 7.05 upbm affinity estimate (log intensity, higher = more binding, comparable within an allelic series).

AACTAAGC: the binding signal in experiment [5] was 9.21 upbm affinity estimate (log intensity, higher = more binding, comparable within an allelic series).

Turning to GGAACGCC, the binding signal is 6.7 upbm affinity estimate (log intensity, higher = more binding, comparable within an allelic series) in experiment [1]; 6.87 upbm affinity estimate (log intensity, higher = more binding, comparable within an allelic series) in experiment [2]; 6.68 upbm affinity estimate (log intensity, higher = more binding, comparable within an allelic series) in experiment [3].

In the case of CCGCACCC, the binding signal in experiment [1] was 6.68 upbm affinity estimate (log intensity, higher = more binding, comparable within an allelic series); in experiment [2], 6.9 upbm affinity estimate (log intensity, higher = more binding, comparable within an allelic series); in experiment [3] it was 6.69 upbm affinity estimate (log intensity, higher = more binding, comparable within an allelic series).

Regarding GTCAGGAC, the binding signal in experiment [1] was 6.88 upbm affinity estimate (log intensity, higher = more binding, comparable within an allelic series); in experiment [2], 6.96 upbm affinity estimate (log intensity, higher = more binding, comparable within an allelic series); in experiment [3] it was 6.86 upbm affinity estimate (log intensity, higher = more binding, comparable within an allelic series).

Consider GGCATGAC, for which the binding signal in experiment [1] is 6.69 upbm affinity estimate (log intensity, higher = more binding, comparable within an allelic series); in experiment [2] it was 6.75 upbm affinity estimate (log intensity, higher = more binding, comparable within an allelic series); in experiment [3], 6.7 upbm affinity estimate (log intensity, higher = more binding, comparable within an allelic series).

On to GGAGCAGA, for which the binding signal in experiment [1] is 6.75 upbm affinity estimate (log intensity, higher = more binding, comparable within an allelic series); in experiment [2] it was 6.89 upbm affinity estimate (log intensity, higher = more binding, comparable within an allelic series); in experiment [3], 6.82 upbm affinity estimate (log intensity, higher = more binding, comparable within an allelic series).

In the case of CGATGCCC, the binding signal is 6.76 upbm affinity estimate (log intensity, higher = more binding, comparable within an allelic series) in experiment [1]; 6.86 upbm affinity estimate (log intensity, higher = more binding, comparable within an allelic series) in experiment [2]; 6.71 upbm affinity estimate (log intensity, higher = more binding, comparable within an allelic series) in experiment [3].

AACTAAAT: the binding signal is 9.34 upbm affinity estimate (log intensity, higher = more binding, comparable within an allelic series) in experiment [1]; 8.6 upbm affinity estimate (log intensity, higher = more binding, comparable within an allelic series) in experiment [2]; 7.5 upbm affinity estimate (log intensity, higher = more binding, comparable within an allelic series) in experiment [3].

As to TACCCTAA, the binding signal in experiment [1] is 8.09 upbm affinity estimate (log intensity, higher = more binding, comparable within an allelic series); in experiment [3], 7.04 upbm affinity estimate (log intensity, higher = more binding, comparable within an allelic series).

With ACCGAGAG, the binding signal in experiment [1] is 6.71 upbm affinity estimate (log intensity, higher = more binding, comparable within an allelic series); in experiment [2], 6.74 upbm affinity estimate (log intensity, higher = more binding, comparable within an allelic series); in experiment [3], 6.73 upbm affinity estimate (log intensity, higher = more binding, comparable within an allelic series).

As to ATATTTGC, the binding signal was 8.36 upbm affinity estimate (log intensity, higher = more binding, comparable within an allelic series) in experiment [1]; 7.99 upbm affinity estimate (log intensity, higher = more binding, comparable within an allelic series) in experiment [2]; 7.34 upbm affinity estimate (log intensity, higher = more binding, comparable within an allelic series) in experiment [3].

With ATCAACGG, the binding signal in experiment [5] was 9.55 upbm affinity estimate (log intensity, higher = more binding, comparable within an allelic series).

As for CATTACGC, the binding signal in experiment [5] was 11.1 upbm affinity estimate (log intensity, higher = more binding, comparable within an allelic series); in experiment [6], 10.6 upbm affinity estimate (log intensity, higher = more binding, comparable within an allelic series); in experiment [7], 10.7 upbm affinity estimate (log intensity, higher = more binding, comparable within an allelic series).

Consider TATAAAGA, for which the binding signal in experiment [5] was 9.93 upbm affinity estimate (log intensity, higher = more binding, comparable within an allelic series); in experiment [6], 9.32 upbm affinity estimate (log intensity, higher = more binding, comparable within an allelic series); in experiment [7], 9.28 upbm affinity estimate (log intensity, higher = more binding, comparable within an allelic series).

Take GCGGAGAC: the binding signal in experiment [5] is 7.14 upbm affinity estimate (log intensity, higher = more binding, comparable within an allelic series); in experiment [6], 7.32 upbm affinity estimate (log intensity, higher = more binding, comparable within an allelic series); in experiment [7], 7.29 upbm affinity estimate (log intensity, higher = more binding, comparable within an allelic series).

With CAGCCGTA, the binding signal in experiment [5] was 7.32 upbm affinity estimate (log intensity, higher = more binding, comparable within an allelic series); in experiment [6] it was 7.28 upbm affinity estimate (log intensity, higher = more binding, comparable within an allelic series); in experiment [7], 7.24 upbm affinity estimate (log intensity, higher = more binding, comparable within an allelic series).

Consider AAGTAAAT, for which the binding signal in experiment [5] is 10.5 upbm affinity estimate (log intensity, higher = more binding, comparable within an allelic series); in experiment [6] it was 10.2 upbm affinity estimate (log intensity, higher = more binding, comparable within an allelic series); in experiment [7], 10.2 upbm affinity estimate (log intensity, higher = more binding, comparable within an allelic series).

On to AGGCGGGA, for which the binding signal in experiment [5] was 6.99 upbm affinity estimate (log intensity, higher = more binding, comparable within an allelic series); in experiment [6], 7.2 upbm affinity estimate (log intensity, higher = more binding, comparable within an allelic series); in experiment [7], 7.24 upbm affinity estimate (log intensity, higher = more binding, comparable within an allelic series).

CGGAGACC: the binding signal is 6.9 upbm affinity estimate (log intensity, higher = more binding, comparable within an allelic series) in experiment [5]; 7.22 upbm affinity estimate (log intensity, higher = more binding, comparable within an allelic series) in experiment [6]; 7.28 upbm affinity estimate (log intensity, higher = more binding, comparable within an allelic series) in experiment [7].

With CTTCATCA, the binding signal is 9.74 upbm affinity estimate (log intensity, higher = more binding, comparable within an allelic series) in experiment [5]; 9.33 upbm affinity estimate (log intensity, higher = more binding, comparable within an allelic series) in experiment [6]; 9.51 upbm affinity estimate (log intensity, higher = more binding, comparable within an allelic series) in experiment [7].

Turning to CGTCATGA, the binding signal was 8.84 upbm affinity estimate (log intensity, higher = more binding, comparable within an allelic series) in experiment [5]; 8.58 upbm affinity estimate (log intensity, higher = more binding, comparable within an allelic series) in experiment [6]; 8.62 upbm affinity estimate (log intensity, higher = more binding, comparable within an allelic series) in experiment [7].

In the case of GGTCTCCA, the binding signal is 7.04 upbm affinity estimate (log intensity, higher = more binding, comparable within an allelic series) in experiment [5]; 7.37 upbm affinity estimate (log intensity, higher = more binding, comparable within an allelic series) in experiment [6]; 7.2 upbm affinity estimate (log intensity, higher = more binding, comparable within an allelic series) in experiment [7].

With ATTTCTAG, the binding signal in experiment [5] was 9.13 upbm affinity estimate (log intensity, higher = more binding, comparable within an allelic series); in experiment [6], 8.86 upbm affinity estimate (log intensity, higher = more binding, comparable within an allelic series).

For AGCCATTA, the binding signal in experiment [5] is 11.7 upbm affinity estimate (log intensity, higher = more binding, comparable within an allelic series); in experiment [6], 11.3 upbm affinity estimate (log intensity, higher = more binding, comparable within an allelic series); in experiment [7], 11.2 upbm affinity estimate (log intensity, higher = more binding, comparable within an allelic series).
